Assay results as given in PubChem BioAssay (NCATS).
Records with an inconclusive call do not appear. Active and inactive are the calls of the source. Unless noted, the call rests on the fitted dose curve; in most records, active means well fitted curve in the direction sought with a large enough effect; inconclusive means small, poorly fitted or top-dose-only effect, or another doubt; inactive means no such curve, though single readings can be large; an effect the other way counts as inactive or inconclusive.

Key:
[1] = target: Lysosomal acid glucosylceramidase (Homo sapiens) (UniProt P04062); assay: Glucocerebrosidase-p2 (AID 348; in the data active means potency below about 10 µM; further: potency means the concentration at half of the fitted maximal effect); conditions: purified GBA, blue fluorogenic substrate, 40 min
Method in brief: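 Normal human glucocerebrosidase (0.2 nM) with blue fluorogenic substrate (80 uM final) in citrate/phosphate pH 5.9 with 10mM sodium taurocholate, 0.01% tween-20; 40 min RT, NaOH/glycine stop; fluorescence Ex 365/Em 440; AC50 from a titration from 0.6 nM upwards.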

[2] = AP1 Signaling Pathway (AID 357; active means well fitted curve in either direction with a large enough effect, not every such curve was filed as active; further: on the % scale 0 is the no-effect control and ±100 the full control effect); conditions: ME-180 AP-1-bla reporter, EGF-induced, beta-lactamase ratio, 5 h; at 7.69 µM (top of the series) unless noted
Method in brief: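 ME-180 cells with beta-lactamase reporter under AP-1 response element, stimulated with EC50 EGF; compounds tested in titration series, 5 h at 37 °C. CCF4 substrate added 2.5 h at room temperature; 460/530 nm emission ratio gave %activity and AC50.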

[3] = target: Cytochrome P450 1A2 (Homo sapiens) (UniProt P05177); assay: p450-cyp1a2 (AID 410; calls by dose curve; further: potency means the concentration at half of the fitted maximal effect); conditions: recombinant CYP1A2, luciferin-ME demethylation, luminescence; series mostly up to 57 µM
Method in brief: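 Read-out is luminescence from luciferin produced by CYP1A2 demethylation of Luciferin-ME (100uM, at Km). Detection reagent stopped the 60 min NADPH-dependent reaction; signals were normalized to 57 uM furafylline.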

[4] = NFAT Signaling Pathway (AID 444; active means well fitted curve in either direction with a large enough effect, not every such curve was filed as active;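 further: carbachol stimulus at about its EC50 of 1 µM final; on the % scale 0 is the no-effect control and ±100 the full control effect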); conditions: Jurkat NFAT-bla M1, carbachol, beta-lactamase ratio, 5 h; at 7.69 µM (top of the series) unless noted
Method in brief: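 Jurkat cells carrying an NFAT-driven β-lactamase reporter and co-transfected muscarinic M1 receptor were treated with compound plus carbachol (1 uM final, an EC50 level) for 5 h at 37 °C. CCF4 loading followed for 1 h at RT; 460/530 nm ratio gave %activity.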

[5] = Stat Signaling Pathway (AID 446; active means well fitted curve in either direction with a large enough effect, not every such curve was filed as active;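 further: ME-180 cervical cancer cells given 40 pM IL-6 alongside compound; SIE-controlled beta-lactamase reporter measured as 460/530 nm FRET emission ratio; on the % scale 0 is the no-effect control and ±100 the full control effect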); conditions: ME-180 (cervical carcinoma) SIE beta-lactamase reporter, IL-6 stimulated, 5 h; at 7.69 µM (top of the series) unless noted
Method in brief: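 Normalization used AC90 stimulation (300 pM IL-6) and AC90 inhibition (125 nM pan-JAK inhibitor at 40 pM IL-6). The underlying signal is SIE-driven beta-lactamase in ME-180 cells after 5 h IL-6 exposure with compound.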

[6] = target: Glucocorticoid receptor (Homo sapiens) (UniProt P04150); assay: GR-GFP Redistribution (AID 450;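 active means compounds whose dose series gives a full or clear partial fitted curve of increased nuclear translocation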; further: potency means the concentration at half of the fitted maximal effect); conditions: U2OS GR-GFP nuclear translocation, laser cytometry, 2 h
[7] = target: Glucocorticoid receptor (Homo sapiens) (UniProt P04150); assay: GR-EFC Redistribution (AID 451; calls by dose curve; further: potency means the concentration at half of the fitted maximal effect); conditions: CHO-K1 GR-EFC translocation, beta-gal luminescence, 2 h
Method in brief: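 CHO-K1 cells stably expressing nuclear-localized β-gal enzyme acceptor and GR fused C-terminally to the enzyme donor fragment; ligand-driven nuclear translocation restores β-gal by complementation. Compounds titrated up to 46 uM final, 2 h at 37 °C; luminescence read.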

[8] = target: Mitogen-activated protein kinase 10 (Mus musculus) (UniProt Q61831); assay: JNK3 AlphaScreen Assay (AID 530; active means well fitted curve in either direction with a large enough effect, not every such curve was filed as active;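 further: kinase came from lysate of stimulated human HepG2 cells; signal reports phosphorylation of biotinylated GST-cJun 1-79 at Ser73 with 10 µM ATP; on the % scale 0 is the no-effect control and ±100 the full control effect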); conditions: JNK3 lysate, c-Jun phosphorylation; series mostly up to 57.1 µM
Method in brief: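 Biotinylated GST-cJun(1-79) served as substrate for JNK3 in HepG2 lysates stimulated with IL-1beta and TNF-alpha. ATP was 10 uM final, pH 7.6. Ser73 phosphorylation was quantified by AlphaScreen (680 nm excitation).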

[9] = target: Cytochrome P450 3A4 (Homo sapiens) (UniProt P08684); assay: qHTS Assay for Activators of Cytochrome P450 3A4 (AID 885); conditions: recombinant CYP3A4, Luciferin-PPXE luminescence, 60 min; series mostly up to 57.1 µM; further: nearly all actives have a fitted effect of over 65% in size
Method in brief: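 Human CYP3A4 dealkylates Luciferin-PPXE to luciferin, which luciferase detection converts to light. Substrate was at its KM (25uM), buffer 200mM KPO4, reaction 60 min at RT.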

[10] = qHTS Assay for Lipid Storage Modulators (AID 1519; calls by dose curve); conditions: Drosophila S3 cells, BODIPY lipid droplet/cell ratio, laser cytometry, cells loaded with oleic acid; for activity change, negative = inhibition: at 57.5 µM (top of the series)
Method in brief: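 Cells seeded at 5,000 per well were treated with compounds over a concentration series and loaded with oleic acid (400 uM, as added). Lipid droplet fluorescence (488 nm excitation, 500-530 nm channel) was read by laser-scanning cytometry and normalized to 20 uM Triacsin C.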

[11] = target: Dual specificity protein kinase CLK4 (Homo sapiens) (UniProt Q9HAZ1); assay: qHTS Assay for Inhibitors of CDC-like Kinase 4 (Kinase-Glo Assay) (AID 1770); conditions: recombinant Clk4, Kinase-Glo ATP depletion luminescence; series mostly up to 66.7 µM; further: nearly all actives have a fitted effect of over 65% in size; further: potency means the concentration at half of the fitted maximal effect
Method in brief: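 Recombinant human Clk4 (25 nM) phosphorylated RS repeat peptide (100 uM) with 1 uM ATP in Tris pH 7.5/MgCl2/EGTA/DTT/Triton buffer for 4.5 h at room temperature. Residual ATP was quantified by Kinase-Glo luciferase luminescence.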

[12] = target: Dual specificity protein kinase CLK4 (Homo sapiens) (UniProt Q9HAZ1); assay: qHTS Assay for Inhibitors of CDC-like Kinase 4 (ADP-Glo Assay) (AID 1771); conditions: recombinant CLK4, ADP-Glo luminescence; series mostly up to 80 µM; further: potency means the concentration at half of the fitted maximal effect; nearly all actives have a fitted effect of over 70% in size
Method in brief: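 In this ADP-Glo format, 1 uM ATP and 100 uM RS peptide served as substrates for 25 nM Clk4 in Mg2+/EGTA/DTT/Triton buffer; reactions ran 1 hr at room temperature before luminescent ADP quantification.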

[13] = target: Ubiquitin carboxyl-terminal hydrolase 1 (Homo sapiens) (UniProt O94782); assay: Inhibitors of USP1/UAF1: Pilot qHTS (AID 504865); conditions: purified USP1/UAF1, Ub-rhodamine cleavage fluorescence; series mostly up to 54.9 µM;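 further: rhodamine fluorescence freed from ubiquitin-rhodamine substrate followed over time; top concentration of the series differs between compounds; on the % scale 0 is the no-effect control and ±100 the full control effect; nearly all actives have a fitted effect of over 35% in size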
Method in brief: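 USP1/UAF1 complex (1nM) preincubated with compound 15 min at room temperature, then Ub-Rho substrate (150nM final) added. Fluorescence read kinetically at 480/540 nm, 6 reads every 60 seconds. Buffer: 50mM HEPES pH 7.8, 0.5mM EDTA, 0.1 mg/ml BSA, 1mM TCEP, 0.01% Tween-20.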

[14] = Primary qHTS for small molecule stabilizers of the endoplasmic reticulum resident proteome: Secreted ER Calcium Modulated Protein (SERCaMP) assay (AID 1508630); conditions: SH-SY5Y GLuc-SERCaMP (Gaussia luciferase released on ER calcium loss) secretion, thapsigargin, luminescence; series mostly up to 38.4 µM; further: on the % scale 0 is the no-effect control and ±100 the full control effect
Method in brief: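 The SH-SY5Y reporter protocol was run at 3 concentrations up to 38.3 uM (primary) or 11 concentrations (follow-up): 16 h compound, 100 nM thapsigargin for 4 h, then extracellular luciferase luminescence.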

[15] = target: 3',5'-cyclic-AMP phosphodiesterase 4B (Homo sapiens) (UniProt Q07343); assay: qHTS Assay for Inhibitors of PDE-IV (AID 607; active means well fitted activation curve with a large enough effect in the main read-out, with a control signal flat, not every such curve was filed as active; further: % of control where 0% means no effect); conditions: HEK293 ACTOne CNG channel cells, membrane potential fluorescence; series mostly up to 22.9 µM
Method in brief: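 HEK293 ACTOne cells with CNG channel (1000/well), endogenous PDE4; membrane potential dye, compounds up to 22.9 uM final. Fluorescence Ex 535/Em 590; RO 20-1724 (100 uM final) as reference.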

[16] = target: Dual specificity protein kinase CLK4 (Homo sapiens) (UniProt Q9HAZ1); assay: qHTS Assay for Inhibitors of CDC-like Kinase 4 (ADP-FP Assay) (AID 1795); conditions: Transcreener ADP fluorescence polarization; series mostly up to 50 µM; further: on the % scale 0 is the no-effect control and ±100 the full control effect; nearly all actives have a fitted effect of over 60% in size
Method in brief: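 Recombinant human Clk4 (6.25 nM) phosphorylated RS repeat peptide (100 uM) with 1 uM ATP in Tris pH 7.5/MgCl2/EGTA/DTT/Triton buffer for one hour. ADP was quantified by Transcreener competitive fluorescence polarization against an ADP calibration curve.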

[17] = target: Cytochrome P450 2C9 (Homo sapiens) (UniProt P11712); assay: qHTS Assay for Inhibitors and Substrates of Cytochrome P450 2C9 (AID 883); conditions: recombinant CYP2C9, luciferin-H luminescence, 60 min; series mostly up to 57.1 µM; further: on the % scale 0 is the no-effect control and ±100 the full control effect; nearly all actives have a fitted effect of over 60% in size
Method in brief: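 A luminogenic readout tracked human CYP2C9 (10nM) converting deoxyluciferin (100uM, at KM) in 25mM KPO4 during 60 min at 37C with regenerated NADPH. Values normalized to 57uM sulphaphenazole as complete inhibition.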

[18] = measured here: cell count channel max response
[19] = measured here: lipid channel max response

Chain of Dual specificity protein kinase CLK4 (Homo sapiens) (Q9HAZ1 whole entry, looked up): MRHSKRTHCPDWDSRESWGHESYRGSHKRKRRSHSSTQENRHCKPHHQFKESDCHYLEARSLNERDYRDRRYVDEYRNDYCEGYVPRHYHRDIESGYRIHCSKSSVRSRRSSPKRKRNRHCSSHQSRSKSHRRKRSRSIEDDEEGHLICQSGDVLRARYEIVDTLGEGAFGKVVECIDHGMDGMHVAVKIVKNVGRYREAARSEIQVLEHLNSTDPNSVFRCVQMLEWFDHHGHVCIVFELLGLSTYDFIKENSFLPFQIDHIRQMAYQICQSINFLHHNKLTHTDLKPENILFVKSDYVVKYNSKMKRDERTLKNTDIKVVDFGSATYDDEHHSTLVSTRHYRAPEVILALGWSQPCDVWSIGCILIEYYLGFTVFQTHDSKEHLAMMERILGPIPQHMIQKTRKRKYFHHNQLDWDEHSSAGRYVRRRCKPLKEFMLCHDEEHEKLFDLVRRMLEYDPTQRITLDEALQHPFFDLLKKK
Chain of Ubiquitin carboxyl-terminal hydrolase 1 (Homo sapiens) (O94782 whole entry, looked up): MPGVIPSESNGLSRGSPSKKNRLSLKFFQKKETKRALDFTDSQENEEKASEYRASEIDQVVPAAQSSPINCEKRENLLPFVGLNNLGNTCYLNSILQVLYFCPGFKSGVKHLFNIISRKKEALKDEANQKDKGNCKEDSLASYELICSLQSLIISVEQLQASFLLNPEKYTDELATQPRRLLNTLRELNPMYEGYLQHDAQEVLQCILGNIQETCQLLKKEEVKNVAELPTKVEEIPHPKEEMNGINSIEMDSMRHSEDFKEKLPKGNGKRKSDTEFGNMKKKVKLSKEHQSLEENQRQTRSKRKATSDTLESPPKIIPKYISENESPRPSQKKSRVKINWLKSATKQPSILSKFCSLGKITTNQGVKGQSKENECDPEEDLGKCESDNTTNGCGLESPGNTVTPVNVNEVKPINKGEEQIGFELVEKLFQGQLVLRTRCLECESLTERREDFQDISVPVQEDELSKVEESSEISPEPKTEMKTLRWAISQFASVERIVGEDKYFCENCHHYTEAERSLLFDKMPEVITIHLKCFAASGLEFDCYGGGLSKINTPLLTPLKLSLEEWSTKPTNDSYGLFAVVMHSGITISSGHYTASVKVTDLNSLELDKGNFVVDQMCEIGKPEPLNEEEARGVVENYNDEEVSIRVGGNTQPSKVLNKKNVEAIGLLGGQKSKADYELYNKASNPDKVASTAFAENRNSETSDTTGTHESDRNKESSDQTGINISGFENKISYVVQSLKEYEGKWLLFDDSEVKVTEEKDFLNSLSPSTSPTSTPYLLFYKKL
Chain of Lysosomal acid glucosylceramidase (Homo sapiens) (P04062 whole entry, looked up): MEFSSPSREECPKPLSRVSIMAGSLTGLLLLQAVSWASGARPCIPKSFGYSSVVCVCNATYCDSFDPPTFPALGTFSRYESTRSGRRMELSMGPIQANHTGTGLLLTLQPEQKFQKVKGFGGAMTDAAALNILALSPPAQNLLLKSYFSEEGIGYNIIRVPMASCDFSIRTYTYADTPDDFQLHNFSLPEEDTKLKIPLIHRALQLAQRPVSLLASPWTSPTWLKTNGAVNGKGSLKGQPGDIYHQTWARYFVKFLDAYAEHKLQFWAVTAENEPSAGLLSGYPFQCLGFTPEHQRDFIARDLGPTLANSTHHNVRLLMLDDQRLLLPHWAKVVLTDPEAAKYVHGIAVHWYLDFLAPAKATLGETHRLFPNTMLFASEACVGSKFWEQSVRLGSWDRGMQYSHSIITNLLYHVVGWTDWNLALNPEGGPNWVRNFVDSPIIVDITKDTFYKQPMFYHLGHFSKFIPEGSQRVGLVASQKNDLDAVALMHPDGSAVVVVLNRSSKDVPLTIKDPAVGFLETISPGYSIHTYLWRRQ
Chain of 3',5'-cyclic-AMP phosphodiesterase 4B (Homo sapiens) (Q07343 whole entry, looked up): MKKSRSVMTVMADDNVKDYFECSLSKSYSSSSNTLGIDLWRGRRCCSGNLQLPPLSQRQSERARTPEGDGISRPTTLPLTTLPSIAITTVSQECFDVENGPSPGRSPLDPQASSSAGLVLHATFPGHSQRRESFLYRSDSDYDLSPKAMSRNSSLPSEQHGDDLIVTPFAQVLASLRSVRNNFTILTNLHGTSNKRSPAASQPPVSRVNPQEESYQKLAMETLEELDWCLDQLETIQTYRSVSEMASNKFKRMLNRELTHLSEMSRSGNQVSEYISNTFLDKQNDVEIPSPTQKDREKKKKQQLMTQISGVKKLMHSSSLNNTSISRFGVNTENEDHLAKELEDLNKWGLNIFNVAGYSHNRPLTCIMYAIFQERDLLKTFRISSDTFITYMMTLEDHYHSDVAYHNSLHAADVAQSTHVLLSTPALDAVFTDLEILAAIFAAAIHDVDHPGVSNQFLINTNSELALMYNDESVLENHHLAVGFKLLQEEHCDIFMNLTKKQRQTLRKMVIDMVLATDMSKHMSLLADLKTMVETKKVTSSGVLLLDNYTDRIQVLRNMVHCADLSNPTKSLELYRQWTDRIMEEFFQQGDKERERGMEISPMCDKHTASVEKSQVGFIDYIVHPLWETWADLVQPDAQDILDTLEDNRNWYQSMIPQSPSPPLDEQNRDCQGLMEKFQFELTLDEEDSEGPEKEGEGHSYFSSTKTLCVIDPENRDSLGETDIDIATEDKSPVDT
Chain of Cytochrome P450 3A4 (Homo sapiens) (P08684 whole entry, looked up): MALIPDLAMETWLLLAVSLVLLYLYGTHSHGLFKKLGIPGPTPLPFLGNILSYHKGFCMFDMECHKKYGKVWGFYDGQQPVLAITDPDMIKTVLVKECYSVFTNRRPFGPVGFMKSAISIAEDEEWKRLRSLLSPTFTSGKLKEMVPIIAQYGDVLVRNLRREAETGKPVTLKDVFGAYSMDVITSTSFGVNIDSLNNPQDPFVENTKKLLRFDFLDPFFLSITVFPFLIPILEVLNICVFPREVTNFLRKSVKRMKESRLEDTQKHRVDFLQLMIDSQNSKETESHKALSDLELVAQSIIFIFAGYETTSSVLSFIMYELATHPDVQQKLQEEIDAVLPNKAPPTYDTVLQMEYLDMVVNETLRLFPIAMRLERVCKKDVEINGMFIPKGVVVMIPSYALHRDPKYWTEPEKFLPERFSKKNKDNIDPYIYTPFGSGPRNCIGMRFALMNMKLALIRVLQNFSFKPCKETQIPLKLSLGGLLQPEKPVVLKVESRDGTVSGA
Chain of Glucocorticoid receptor (Homo sapiens) (P04150 whole entry, looked up, the tested form may be a part): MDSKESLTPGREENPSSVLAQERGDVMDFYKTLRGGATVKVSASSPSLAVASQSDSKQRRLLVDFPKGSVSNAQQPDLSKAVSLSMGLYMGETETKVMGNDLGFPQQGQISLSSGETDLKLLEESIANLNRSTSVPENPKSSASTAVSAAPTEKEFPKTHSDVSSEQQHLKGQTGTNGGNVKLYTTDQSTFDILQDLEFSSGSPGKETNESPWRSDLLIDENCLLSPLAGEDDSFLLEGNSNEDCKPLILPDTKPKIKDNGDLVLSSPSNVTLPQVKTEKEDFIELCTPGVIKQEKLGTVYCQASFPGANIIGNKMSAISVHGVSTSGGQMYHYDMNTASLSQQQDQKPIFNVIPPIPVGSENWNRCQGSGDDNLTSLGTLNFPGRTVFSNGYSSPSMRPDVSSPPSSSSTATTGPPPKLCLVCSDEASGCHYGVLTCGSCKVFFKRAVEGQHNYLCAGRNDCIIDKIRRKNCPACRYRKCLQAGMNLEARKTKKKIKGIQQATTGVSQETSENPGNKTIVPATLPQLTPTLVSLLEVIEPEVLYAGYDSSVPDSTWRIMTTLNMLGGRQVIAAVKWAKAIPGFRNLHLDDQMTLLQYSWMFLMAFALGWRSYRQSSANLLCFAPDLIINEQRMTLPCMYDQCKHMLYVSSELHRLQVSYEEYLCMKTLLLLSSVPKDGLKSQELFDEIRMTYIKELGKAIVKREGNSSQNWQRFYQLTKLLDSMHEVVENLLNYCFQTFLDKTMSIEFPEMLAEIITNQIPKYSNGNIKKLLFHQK
Chain of Cytochrome P450 1A2 (Homo sapiens) (P05177 whole entry, looked up): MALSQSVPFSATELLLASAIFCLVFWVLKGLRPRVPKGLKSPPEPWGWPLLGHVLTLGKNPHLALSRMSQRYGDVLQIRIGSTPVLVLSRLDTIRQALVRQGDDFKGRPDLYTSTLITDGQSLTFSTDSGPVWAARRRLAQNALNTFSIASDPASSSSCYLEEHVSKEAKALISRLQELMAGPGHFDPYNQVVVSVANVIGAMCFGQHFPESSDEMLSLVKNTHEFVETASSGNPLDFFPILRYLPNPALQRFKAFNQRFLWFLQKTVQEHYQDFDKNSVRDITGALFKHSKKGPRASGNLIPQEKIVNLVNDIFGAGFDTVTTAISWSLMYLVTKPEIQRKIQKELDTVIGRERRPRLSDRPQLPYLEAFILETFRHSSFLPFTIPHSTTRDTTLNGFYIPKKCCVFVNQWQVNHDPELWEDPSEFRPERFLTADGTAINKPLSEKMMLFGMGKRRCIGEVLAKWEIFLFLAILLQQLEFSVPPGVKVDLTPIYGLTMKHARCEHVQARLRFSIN
Chain of Cytochrome P450 2C9 (Homo sapiens) (P11712 whole entry, looked up): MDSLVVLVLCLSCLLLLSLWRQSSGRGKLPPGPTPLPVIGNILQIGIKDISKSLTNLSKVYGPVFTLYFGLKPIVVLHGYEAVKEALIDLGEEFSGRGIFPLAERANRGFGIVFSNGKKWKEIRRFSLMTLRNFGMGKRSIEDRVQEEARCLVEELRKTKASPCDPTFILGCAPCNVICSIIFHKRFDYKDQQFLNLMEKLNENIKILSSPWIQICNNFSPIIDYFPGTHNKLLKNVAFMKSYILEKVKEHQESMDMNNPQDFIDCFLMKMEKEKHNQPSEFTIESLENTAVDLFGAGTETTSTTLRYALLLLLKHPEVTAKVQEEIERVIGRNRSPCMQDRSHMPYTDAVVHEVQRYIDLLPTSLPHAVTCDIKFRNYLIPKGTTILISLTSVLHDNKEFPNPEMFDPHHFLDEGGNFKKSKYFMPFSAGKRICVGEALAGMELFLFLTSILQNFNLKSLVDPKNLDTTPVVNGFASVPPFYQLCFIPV

Row | Compound | Potency [1] | activity change, negative = inhibition [2] | Potency [3] | activity change, negative = inhibition [4] | activity, negative = inhibition [5] | Potency [6] | Potency [7] | outcome [8] | Potency [9] | activity change, negative = inhibition [10] | max response [10, 18] [%] | max response [10, 19] [%] | Potency [11] | Potency [12] | Potency [13] | Potency [14] | Potency [15] | Potency [16] | Potency [17]
1 | COc1cccc(Cn2c(=O)cnc3cncnc32)c1 | > 11.4 µM (inactive) | 13.8% (inactive) | 15.8 µM (active) | -18.4% (inactive) | -2.31% (inactive) | > 9.22 µM (inactive) | > 46 µM (inactive) | inactive | inactive | 1.18% (inactive) | 17.1 | 17.8 | 15.8 µM (active) | 28.2 µM (active) | inactive | inactive |  |  | 
2 | Cc1ccccc1-c1nccc(NCCN2CCOCC2)n1 | > 11.4 µM (inactive) | 20.7% (inactive) | 5.01 µM (active) | -13.9% (inactive) | -1.96% (inactive) | > 46 µM (inactive) | > 46 µM (inactive) | inactive | inactive | 3.61% (inactive) | 17.5 | 21.4 | inactive |  | inactive | inactive | inactive | inactive | 
3 | CCNc1ncc2nc(-c3cn(C)c4ccccc34)c(=O)n(-c3ccccc3)c2n1 | > 11.4 µM (inactive) | 2.53% (inactive) | 15.8 µM (active) | 3.22% (inactive) | -9.31% (inactive) | > 9.22 µM (inactive) | > 46 µM (inactive) | inactive | inactive | -0.273% (inactive) | 19.3 | 17.5 | 20 µM (active) |  | inactive | inactive |  | inactive | inactive
4 | Cc1noc(C)c1-c1nccc(N2CCOCC2)n1 | > 11.4 µM (inactive) | 19% (inactive) | 0.631 µM (active) | 4.77% (inactive) | 14.5% (inactive) |  | > 46 µM (inactive) | inactive |  | 6.74% (inactive) | 6.28 | 17 | 14.1 µM (active) | 14.1 µM (active) | inactive | inactive | inactive |  | 
5 | CS(=O)(=O)Nc1cccc(-c2ccc3ncnc(NC4CCNCC4)c3c2)c1 | > 11.4 µM (inactive) | 6.55% (inactive) |  | 0.249% (inactive) | 4.8% (inactive) | > 46 µM (inactive) | > 46 µM (inactive) | inactive |  | 4.99% (inactive) | 3.42 | 11 | 11.2 µM (active) | 7.08 µM (active) | inactive | inactive | inactive |  | 
6 | Cc1noc(C)c1-c1ccc2ncnc(N3CCN(C)CC3)c2c1 | > 11.4 µM (inactive) |  | 12.6 µM (active) |  |  | > 46 µM (inactive) | > 46 µM (inactive) | inactive | inactive | 0.38% (inactive) | 21 | 4.95 | 10 µM (active) | 10 µM (active) | inactive | inactive |  |  | 
